Screens (PubChem)
Most compounds without a hit are left out; they make up all but 31% or so of the library.
CYP2C19 inh – blocks human cytochrome P450 2C19; inhibition, % at 5 µM; actives 21% (n = 96,000); P33261; AID 778; CYP2C19 Supersomes, luciferin-H EGE luminescence, 30 min;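 active means CYP2C19 inhibition above a set limit at 5 µM in the primary screen, cut at about 50% in these data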;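 further: plate controls were negative control wells for no effect and 2.5 mM tranylcypromine positive control for full effect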
CYP2C9 inhib – inhibitors of human CYP2C9. CYP2C9 Supersomes, luciferin-H conversion, luminescence. inhibition, % at 5 µM. actives 20% (n = 96,000). AID 777;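 active means blocking of liver enzyme CYP2C9 beyond about 50% at 5 µM, limit read from the data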
CYP2C9 activ – activators of human CYP2C9. recombinant CYP2C9, luciferin-H conversion, luminescence; stronger effect = higher value; factor 1 = untreated enzyme, 0 = blocked. activation factor at 5 µM. actives 1.4% (n = 96,000);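 active means activation factor of 2 or more for CYP2C9 at a 5 µM dose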;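 further: 0 = sulfaphenazole-blocked wells and 1 = vehicle-only wells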
CYP2C19 activ – increases human CYP2C19 enzyme activity. P33261. recombinant CYP2C19, luciferin-H EGE luminescence; stronger effect = higher value; 0 = fully inhibited enzyme, 1 = untreated enzyme. activation factor at 5 µM. 96,000 tested, under 10 active;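 active means activation factor of at least 2 at 5 µM in the primary screen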;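 further: 0 = wells with 2.5 mM tranylcypromine and 1 = vehicle-only wells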
PLAP activator – activators of human placental alkaline phosphatase; P05187; activation fold at 20 µM; purified PLAP enzyme, luminescent substrate read-out; stronger effect = higher value; AID 696; actives 1.2% (n = 96,000); in the data active means activation fold above about 2
Target sequence (P05187 whole entry, looked up): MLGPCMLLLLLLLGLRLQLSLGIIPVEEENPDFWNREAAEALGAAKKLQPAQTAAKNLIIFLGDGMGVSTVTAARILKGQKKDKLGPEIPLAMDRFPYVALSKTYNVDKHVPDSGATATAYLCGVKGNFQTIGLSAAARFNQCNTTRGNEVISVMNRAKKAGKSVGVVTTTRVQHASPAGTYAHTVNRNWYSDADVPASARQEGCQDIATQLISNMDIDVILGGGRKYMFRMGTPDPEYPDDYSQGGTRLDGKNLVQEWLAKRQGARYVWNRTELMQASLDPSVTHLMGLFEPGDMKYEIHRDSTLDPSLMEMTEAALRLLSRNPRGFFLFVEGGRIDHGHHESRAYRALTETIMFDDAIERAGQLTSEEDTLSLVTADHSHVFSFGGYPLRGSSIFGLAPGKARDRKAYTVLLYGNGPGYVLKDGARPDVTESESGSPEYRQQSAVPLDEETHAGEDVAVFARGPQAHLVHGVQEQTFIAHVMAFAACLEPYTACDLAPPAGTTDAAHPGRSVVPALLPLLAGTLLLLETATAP
* hit, by the source's call.

SMILES | CYP2C19 inh | CYP2C9 inhib | CYP2C9 activ | CYP2C19 activ | PLAP activator
Cc1ccnc(N2CCC(C(=O)Nc3nnc(C)s3)CC2)n1 | 4.9 | -5.3 | 1.1 | 1 | 0.9
CC(=O)NS(=O)(=O)c1cccnc1Nc1ccc(Cl)c(Cl)c1 | 4.4 | 71.0* | 0.3 | 1 | 1.5
Cc1cc(C)cc(N(CC(=O)NCCSc2ccccn2)S(=O)(=O)c2ccccc2)c1 | 49.4 | 64.2* | 0.4 | 0.5 | 1.3
CC1(C)CC(=O)C2=C(C1)OC(c1cccs1)C(C#N)=C2N (stereo not given) | 82.7* | 67.9* | 0.3 | 0.2 | 0.9
Cc1ccc(S(=O)(=O)N2CCOCC2)cc1NC(=O)c1cc2c(s1)CCC2 | 51.9* | 63.8* | 0.4 | 0.5 | 1.7
Cc1nn(-c2ccccc2)c(C)c1C(=O)OCC(=O)c1c(N)n(CC(C)C)c(=O)n(C)c1=O | 39.0 | 61.3* | 0.4 | 0.6 | 1.5
CCCc1cc(=O)[nH]c(SCC(=O)N2CCN(S(=O)(=O)c3ccc(C)cc3)C2)n1 | 12.2 | 12.7 | 0.9 | 0.9 | 1.2
CCOC(=O)c1ccccc1NC(=O)CSc1nnc(COc2ccccc2)n1CC | 89.0* | 2.5 | 1 | 0.1 | 1.5
O=[N+]([O-])c1ccc(Oc2ccc(F)cc2)c2ccncc12 | 83.5* | 49.8 | 0.5 | 0.2 | 0.7
Cc1cccc(-c2noc(Cc3ccccc3)n2)c1 | -0.8 | 0.6 | 1 | 1 | 0.9
Cc1nn(C(C)(C)C)c(OC(=O)c2ccc(Br)o2)c1Sc1ccccc1 | 73.8* | 12.4 | 0.9 | 0.3 | 1.4
COc1cccc(-c2nnc3sc(-c4ccc(C)cc4)nn23)c1 | 12.6 | 27.8 | 0.7 | 0.9 | 1.2
COCCCNS(=O)(=O)c1ccc(S(=O)(=O)N2CCCC2)cc1 | 28.8 | 44.3 | 0.6 | 0.7 | 1.2
CCN(C(=O)CN1CCN(c2ccc(O)cc2)CC1)c1c(N)n(Cc2ccccc2)c(=O)[nH]c1=O | 0.5 | -1.8 | 1 | 1 | 1.1
O=C(Nc1ccc2c(c1)CCC2)c1cc(S(=O)(=O)N2CCN(c3ccccc3)CC2)ccc1Cl | 23.6 | 56.3* | 0.4 | 0.8 | 1.3
CCOc1ccc(Br)cc1S(=O)(=O)Nc1ccc(N2CCOCC2)cc1 | 64.4* | 54.2* | 0.5 | 0.4 | 1.1
Cc1ccc(NC(=O)NCCN2C(=O)C3C4C=CC(C4)C3C2=O)cc1 (stereo not given) | 90.7* | 12.9 | 0.9 | 0.1 | 0.9
CNC(=O)CN(C1CCCCC1)S(=O)(=O)c1ccc(OC)c(Cl)c1 | 16.3 | 24.0 | 0.8 | 0.8 | 1.1
O=C(CN1CCNCC1)Nc1ccccc1Cl | 4.5 | 0.0 | 1 | 1 | 0.8
CCC(=O)Nc1ccc(N2CCCCC2)c(C(=O)Nc2ccccc2C)c1 | 53.1* | 21.1 | 0.8 | 0.5 | 1.1
Cc1nn(C(C)(C)C)c(OC(=O)c2cccs2)c1Sc1ccccc1 | 33.2 | 65.1* | 0.3 | 0.7 | 1.2
COc1ccc(NC(=O)c2ccccc2O)c(OC)c1 | 60.5* | 53.3* | 0.5 | 0.4 | 1.2
CCOc1ccc2nc(SCC(=O)N3CCN(C(=O)c4ccco4)CC3)sc2c1 | 29.2 | 53.3* | 0.5 | 0.7 | 1.7
Cc1ccc(NC(=O)CS(=O)CC(=O)NC(C)CCc2ccco2)cc1Cl (stereo not given) | 34.0 | 16.3 | 0.8 | 0.7 | 0.9
O=C(Nc1ccccc1)OCc1cc(-c2ccccc2Cl)on1 | 4.4 | -0.5 | 1 | 1 | 1.1
SMILES | CYP2C19 inh | CYP2C9 inhib | CYP2C9 activ | CYP2C19 activ | PLAP activator
CCOCCCNC(=O)C(NC(=O)c1ccc(=O)[nH]c1)c1ccccc1 (stereo not given) | 9.6 | 2.3 | 1 | 0.9 | 0.9
COc1ccccc1NC(=O)C1CC(=O)OC1c1ccccc1 (stereo not given) | 78.3* | 12.2 | 0.9 | 0.2 | 1
O=C(NCCCN1CCOCC1)C1COc2ccccc2O1 (stereo not given) | 28.8 | -8.0 | 1.1 | 0.7 | 1.1
COCCCN1C(=O)c2ccc(C(=O)NCc3ccco3)cc2C1=O | 6.7 | 8.9 | 0.9 | 0.9 | 0.9
CCCCOC(=O)Nc1cc(C(=O)OC)ccc1C(=O)OC | 15.0 | 23.3 | 0.8 | 0.8 | 0.8
COc1ccc(/C(O)=C2/C(=O)C(=O)N(CCCC(=O)O)C2c2ccc(OC)c(OC)c2)cc1 (stereo not given) | -17.6 | 0.8 | 1 | 1.2 | 1.2
O=Cc1ccc2noc(-c3ccc(Cl)cc3)c2c1 | 24.1 | 12.5 | 0.9 | 0.8 | 1.1
CCOC(=O)c1c(NC(=O)c2ccc(N3C(=O)C4C5C=CC(C5)C4C3=O)cc2)sc2c1CCCC2 (stereo not given) | 13.8 | 66.3* | 0.3 | 0.9 | 1.3
Cc1ccc2oc3c(c(=O)c2c1)C(c1cccs1)N(CCCN(C)C)C3=O (stereo not given) | -3.5 | 5.8 | 0.9 | 1 | 1.5
CN(C)c1nc2n(c(=S)n1)CCS2 | -3.2 | -8.6 | 1.1 | 1 | 0.8
CC(=O)NC(Cc1ccccc1)C(=O)NC1CCN(C(=O)NC2CCCCC2)CC1 (stereo not given) | -8.0 | -5.2 | 1.1 | 1.1 | 1.6
CC(C)NC(=O)C1CCN(C(=O)C(C(=O)c2ccccc2)n2cc(Cl)ccc2=O)CC1 (stereo not given) | 1.4 | 3.7 | 1 | 1 | 1
O/C(=C\Sc1nnc(Cc2ccccc2)o1)c1ccc(F)cc1 | 35.8 | 96.4* | 0 | 0.6 | 1.1
CCOC(=O)Nc1ccccc1C(=O)N1CCOCC1 | 1.5 | -4.8 | 1 | 1 | 1.2
CCN(CC)c1ncnc2c1sc1nc(N3CCOCC3)c3c(c12)CCC3 | 19.3 | 27.9 | 0.7 | 0.8 | 0.9
COc1cc(-c2nn3c(-c4ccccc4)nnc3s2)cc(OC)c1OC | 73.8* | 71.7* | 0.3 | 0.3 | 1.1
O=C(NC1CCCCC1)C1CCCN(c2nnnn2-c2ccccc2)C1 (stereo not given) | 54.8* | 38.4 | 0.6 | 0.5 | 1.1
O=C(Cc1coc2ccc3ccccc3c12)N1CCN(c2ncccn2)CC1 | 60.7* | 55.1* | 0.4 | 0.4 | 1.3
CCOC(=O)c1[nH]c2ccc(F)cc2c1NC(=O)C(C)N1CCc2cc(OC)c(OC)cc2C1 (stereo not given) | 91.2* | 98.4* | 0 | 0.1 | 1.8
CCOC(=O)c1cn(-c2ccccc2)nc1-c1ccncc1 | 91.4* | 81.6* | 0.2 | 0.1 | 1
COc1ccc(C)cc1NC(=O)C1CCCN1S(=O)(=O)c1ccc2c(c1)CCC(=O)N2 (stereo not given) | 38.9 | -60.1 | 1.6 | 0.6 | 1.5
CCc1ccc(C(=O)CSC2=C(C#N)C(c3ccco3)C(C(C)=O)=C(C)N2)cc1 (stereo not given) | 47.8 | 75.8* | 0.2 | 0.5 | 1.2
COc1cccc(OCCOc2c(OC)cccc2OC)c1 | 95.3* | -81.7 | 1.8 | 0 | 1.3
CC(=O)Nc1ccc(S(=O)(=O)NC(=O)C23CC4CC(CC(C4)C2)C3)cc1 | -5.1 | -4.8 | 1 | 1.1 | 1
COc1cccc(-n2c(C)nn(C)c2=O)c1 | 15.2 | -3.2 | 1 | 0.8 | 1.2
Cc1ccccc1C(=O)NC1CCN(Cc2nnnn2CCc2ccccc2)CC1 | -2.2 | 11.2 | 0.9 | 1 | 1
CCN(CC)c1ccc(NC(=O)c2ccc(Br)o2)c(C)c1 | 29.1 | -140.3 | 2.4* | 0.7 | 0.8
Cc1ccnc(NC(=O)C2CCC(CNc3c(N4CCCC4)c(=O)c3=O)CC2)c1 (stereo not given) | 20.4 | 16.8 | 0.8 | 0.8 | 1.2
